Results as given in PMC4336329 (PLoS ONE, 2015).
The whole screen tested about 310,000 compounds, of which about 14,000 (4.5%) showed an effect of 50% or more. Effects have a minus sign here. The full list was thinned out, with strong results kept by preference.

biological target: human ether-à-go-go-related gene (hERG) potassium channel (human, UniProt Q12809); experiment: primary screen, population patch clamp on CHO cells stably expressing hERG; higher = less effect of the substance
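Note: peak tail current of the secondary pulse compared with the same well before compound.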

human ether-à-go-go-related gene (hERG) potassium channel, sequence (Q12809 whole entry, looked up): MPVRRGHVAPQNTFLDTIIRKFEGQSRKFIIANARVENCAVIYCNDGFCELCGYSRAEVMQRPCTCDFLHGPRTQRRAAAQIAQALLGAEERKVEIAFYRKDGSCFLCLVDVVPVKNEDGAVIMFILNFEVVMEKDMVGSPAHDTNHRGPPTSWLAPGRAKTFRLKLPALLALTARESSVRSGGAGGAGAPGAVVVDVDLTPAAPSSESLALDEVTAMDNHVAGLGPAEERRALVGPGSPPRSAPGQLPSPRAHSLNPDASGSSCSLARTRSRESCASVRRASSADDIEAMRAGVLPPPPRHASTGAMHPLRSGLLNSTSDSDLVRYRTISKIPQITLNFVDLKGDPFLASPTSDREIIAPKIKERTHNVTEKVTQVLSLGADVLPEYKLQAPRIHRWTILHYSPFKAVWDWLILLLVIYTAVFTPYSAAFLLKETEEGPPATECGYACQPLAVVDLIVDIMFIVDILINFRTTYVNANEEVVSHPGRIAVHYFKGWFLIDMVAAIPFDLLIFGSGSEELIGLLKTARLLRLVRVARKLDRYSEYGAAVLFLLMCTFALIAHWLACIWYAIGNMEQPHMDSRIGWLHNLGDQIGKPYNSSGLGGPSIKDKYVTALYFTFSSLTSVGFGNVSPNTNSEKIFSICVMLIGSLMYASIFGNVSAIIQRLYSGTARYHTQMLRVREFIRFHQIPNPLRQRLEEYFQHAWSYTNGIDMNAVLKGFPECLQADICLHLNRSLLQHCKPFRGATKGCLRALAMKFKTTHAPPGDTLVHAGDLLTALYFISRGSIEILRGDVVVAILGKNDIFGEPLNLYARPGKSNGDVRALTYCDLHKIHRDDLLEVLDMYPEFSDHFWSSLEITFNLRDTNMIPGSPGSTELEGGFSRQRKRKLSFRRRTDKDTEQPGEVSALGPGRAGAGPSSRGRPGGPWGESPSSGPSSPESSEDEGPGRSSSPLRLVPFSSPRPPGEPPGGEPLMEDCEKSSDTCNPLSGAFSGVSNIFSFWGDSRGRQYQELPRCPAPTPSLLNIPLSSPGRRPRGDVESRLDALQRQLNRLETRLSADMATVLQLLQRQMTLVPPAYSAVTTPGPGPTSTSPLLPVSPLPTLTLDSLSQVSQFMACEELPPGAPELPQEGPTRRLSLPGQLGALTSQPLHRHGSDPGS

Compound | hERG current change (%, negative = inhibition) at 10uM [%]
C/C=C/c1ccc(OCCCNC(C)CC)c(OC)c1.O=C(O)C(=O)O (centres unmarked) | -14
C=CCNC(=O)CN1C(=O)NC(C)(c2ccc(OC)cc2)C1=O (centres unmarked) | -14.2
O=C(O)c1ccccc1C(=O)N1CC=C(c2ccccc2)CC1 | 3.44
CCCCCC(=O)Nc1cccc(C2=NOC3(C2)C[C@@H](C(N)=O)N(C(=O)c2ccc(Cl)cc2)C3)c1 (some centres unmarked) | -29.6
COc1ccc(S(=O)(=O)N2CC(C)OC(C)C2)cc1C(=O)N1CCCCC1 (centres unmarked) | 6.93
FC(F)Oc1ccc(-n2cc(-c3ccccc3)[n+]3c2CCCCC3)cc1.[Br-] | -55.6
CC(C)(C)c1nc(N)nc(=O)[nH]1 | -1.18
Cc1ccc(S(=O)(=O)N2CCC(C(=O)OCC(=O)N(C)Cc3ccccc3)CC2)cc1C | -12
CCN(CC)CC(O)Cn1c(-c2ccccc2Cl)nc2ccccc21 (centres unmarked) | -25.2
COc1ccccc1NS(=O)(=O)c1cccc(C(=O)NN=C2CCCC2)c1 | 0.33
COc1ccc(C(=O)NCC(=O)N/N=C/C=C/c2ccccc2)cc1OC | -93.6
Cc1cccc(C(=O)N2CCN=C2SCc2ccc([N+](=O)[O-])cc2)c1 | -51.9
COCCNC(=S)N1CCN(c2cccc(C(F)(F)F)c2)CC1 | -12.2
Cc1[nH]nc(-c2ccc(OCc3cnn(-c4ccccc4)c3)cc2O)c1Oc1ccc(F)cc1 | 22.6
Cc1ccc(S(=O)(=O)NCc2ccc(C(=O)NCCN(Cc3ccccc3)C(C)C)cc2)cc1 | -36.4
O=C(CSc1ccccc1)N1CCCC(N2CCN(c3cccc(Cl)c3)CC2)C1 (centres unmarked) | -54.1
O=C(CN1CCC(C(=O)c2ccc(F)cc2)CC1)Nc1ccc(F)cc1 | -64.7
Cc1ccc(/C=N/NC(=O)CN2CCN(Cc3ccccc3)CC2)o1 | -11.7
Cc1ccc(-n2nnnc2SC(C)C(=O)Nc2ccc(Cl)cn2)cc1 (centres unmarked) | -22.1
COc1ccccc1NC(=O)c1ccc(C(=O)c2ccccc2)o1 | -69.4
CCC(C)N1C(=S)SC(C)(C)C1N(O)C(=O)NC1CCCCC1 (centres unmarked) | 9.19

Compound | hERG current change (%, negative = inhibition) at 10uM [%]
CS(=O)(=O)N1CCN(c2ccc(NC(=O)CSc3ccc(Cl)cc3)cc2)CC1 | -0.247
COc1ccc(C(CNC(=O)c2ccccc2C)N2CCCC2)cc1 (centres unmarked) | -16.2
S=c1[nH]c(-c2ccccc2)cs1 | 66.4
O=C(c1ccc(-c2cccc(C(F)(F)F)c2)o1)N1CCOCC1 | -21.8
CCN(Cc1ccccc1)C1CCN(Cc2ccc(SC)cc2)CC1.O=C(O)C(=O)O | -69.3
CCN(CC)S(=O)(=O)c1cccc(NC(=O)CNC2CCCCCC2)c1.O=C(O)C(=O)O | -60.8
N#Cc1ccc(N2CCN(C(=O)c3cccs3)CC2)c(F)c1 | -55.7
O=C(NNC(=O)c1ccncc1)Nc1ccc([N+](=O)[O-])cc1 | 11.2
Cc1cccc(N2C(S)=C(C#N)C(=O)NC2c2cccs2)c1 (centres unmarked) | 13
COc1ccc(CN2CCN(c3ncccn3)CC2)c(C)c1C | -35.9
Clc1ccc(CSc2nnc(CN3CCOCC3)n2-c2ccccc2)cc1Cl | -74.1
Cc1nn(CCc2nn[nH]n2)c2nc(-c3ccccc3)cc(C(F)(F)F)c12 | 19.3
CC1CCCN(CCCNC(=O)c2cn(C)c3ccc(S(=O)(=O)N(C)C4CCCCC4)cc3c2=O)C1 (centres unmarked) | -71.4
Cc1cccc(Cl)c1NC(=O)N1CCCN(c2nc3ccc(Cl)cc3s2)CC1 | -20.6
COc1ccc(S(=O)(=O)N2CCCC2=O)cc1N(C)S(C)(=O)=O | 13.8
CSc1ccc(CNC(=O)C2CCC(=O)N(Cc3cccc(F)c3)C2)cc1 (centres unmarked) | -62.4
O=C(c1ccccc1F)N1CCN(c2ccc([N+](=O)[O-])c(NCc3cccnc3)c2)CC1 | -45.5
O=C(c1ccc([N+](=O)[O-])o1)N(Cc1nnc(-c2ccccc2Cl)o1)C1CC1 | -20.9
Cc1ccc(F)c(NC(=O)C2CCCCC2C(=O)O)c1 (centres unmarked) | 8.23
CC(=O)c1ccc(NC(=O)CN2CCC(NC(=O)C3CCCCC3)CC2)cc1 | -6.72
N#CCSc1ccccc1NC(=O)COc1ccc(-c2nnco2)cc1 | -66.3

Compound | hERG current change (%, negative = inhibition) at 10uM [%]
COc1ccccc1OCC(=O)OCC(=O)Nc1ncc(Cl)cc1Cl | 12.8
Cc1ccccc1C(=O)NC1CCN(Cc2nnnn2Cc2ccc(F)cc2)CC1 | -40.9
O=C(CCCC(=O)N1CCN(c2ccccc2F)CC1)c1ccccc1 | -10.7
Cc1ccccc1NC(=O)c1ccc(CN2CCC(Cc3ccccc3)CC2)cc1 | -52.2
Cc1ccc2c(c1)C1CN(C)CCC1N2C(=O)c1ccccc1NS(=O)(=O)c1cccc(C(F)(F)F)c1.Cl (centres unmarked) | -48.5
N#C/C(C(N)=O)=C1/CCc2ccccc2N1 | -9.51
O=S(=O)(NC1CCCCC1Sc1ncccn1)c1ccc(Cl)cc1 (centres unmarked) | -50.9
COC(=O)c1cn(NC(=O)Cc2cccc(OC)c2)c(=O)c2ccccc12 | 12
Fc1cccc(CSc2ccc3nnc(-c4ccccn4)n3n2)c1 | -77.9
NC1=C([N+](=O)[O-])C(c2ccc3c(c2)OCO3)C2=C(CCCC2=O)O1 (centres unmarked) | 10.8
O=C(Nc1c2c(nn1-c1ccccc1)CS(=O)C2)c1ccco1 (centres unmarked) | 7.5
CC(=O)Nc1ccc(S(=O)(=O)NC2=NCN(C)CN2)cc1 | 2.76
Cc1ccc(CNc2nc(-c3cccnc3)nc3ccccc23)cc1 | 8.72
CCc1ccccc1NS(=O)(=O)c1cc(C)ccc1OC | -5.89
c1ccc(C2Nc3cccc4cccc(c34)N2)cc1 | 14
O=C(COc1ncnc2ccccc12)Nc1ccc(Cl)c([N+](=O)[O-])c1 | -7.85
O=C(NCc1ccco1)c1cc([N+](=O)[O-])ccc1N1CCOCC1 | -25.4
COc1ccc(/C=C/C(=O)N(Cc2ccccc2)c2ccccn2)cc1OC | -76.6
COc1cc(S(=O)(=O)N(CCc2ccccc2)Cc2cccs2)ccc1-n1cnnn1 | -3.57
CCOC(=O)N1CCN(S(=O)(=O)c2c(C)cc(C)cc2C)CC1 | -5.61
COc1ccc(NC(=O)C2CCCO2)cc1 (centres unmarked) | -0.956

Compound | hERG current change (%, negative = inhibition) at 10uM [%]
Cc1noc(C)c1COC(=O)C1CC(O)CN1S(=O)(=O)c1ccc(Cl)cc1 (centres unmarked) | -8.48
COc1ccc2c(c1)CCc1sc(NC(=O)c3ccc(C)cc3)nc1-2 | 10.9
CC(C)=CC(=O)N1CCCC(N2CCN(c3ccccc3C)CC2)C1 (centres unmarked) | -16
COCCNC(=O)c1cc2sccc2n1C | 1.67
O=C1CCCC2=C1C(c1ccccc1)n1c(s/c(=C/c3cccc(F)c3)c1=O)=N2 (centres unmarked) | 16
Cc1nn(CC#N)c(=O)n1-c1ccccc1F | 10.8
CCN1C(=O)CC(N2CCN(c3ccc(C(=O)c4ccncc4)cc3)CC2)C1=O (centres unmarked) | -12.3
C#CCOCCOCCOCCNc1nc(N2CCN(C(=O)[C@H](CCCCN)n3cc([C@@H](N)CC(C)C)nn3)CC2)nc(N2CCN(C(=O)[C@H](CCCCN)n3cc([C@@H](N)CC(C)C)nn3)CC2)n1.Cl | 4.98
CN(C)CCCNC(=O)c1cc2sc3ccccc3c2s1.Cl | -64.7
O=S(=O)(c1ccccc1)N1CCN(Cc2ccccc2)CC1 | 19.3
CC(=O)Nc1ccccc1NC(=O)C/C(C)=N/NC(=O)c1ccncc1 | 19.6
Cc1ccc2c(C)c(C(=O)N3CCC(N4CCC(C(=O)NC5CC5)CC4)CC3)oc2c1 | -59.1
O=C(/C=C/c1cccs1)N1CCN(c2ccccc2)CC1 | 1.88
COc1ccccc1C(=O)N/C(=C\c1ccc(Br)cc1)C(=O)NCC(=O)O | 1.78
CC(C)(CO)Nc1nc(N2CCCC2)nc(N2CCCC2)n1 | -13.8
CC1=CN2C(=N)/C(=C/c3ccc(Sc4ccc(C)cc4)o3)C(=O)N=C2S1 | 10.1
COCCN1CCN(C(=O)c2ccc3c(c2)S(=O)(=O)c2ccccc2C3=O)CC1 | -1.17
Cc1ccc(N(C)C(=O)n2cnc3ccccc32)cc1 | -1.52
CC(C)OCCCn1c(=NC(=O)c2ccncc2)c(C#N)cc2c(=O)n3ccccc3nc21 | -74.2
CC1(OC(=O)C2CCCC2)C(=O)C=C2C=C(c3ccsc3)N(CC3CC3)C=C2C1=O (centres unmarked) | -11.8
